Experimental data as given in PubChem BioAssay AID540356 (Broad Institute, 2011).
The campaign covered roughly 2,500 compounds. About 360 (14%) were called active. Only a sample is shown. Unmarked numbers belong to inactive results.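 The calls were made as follows: active = signal-lowering compounds whose fitted half-maximal concentration AC50 is no higher than ten times their top tested concentration; inconclusive = flat curve with 30 to 70% inhibition, or poor fit; inactive = flat within 30%, signal increase, or AC50 above limit.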

Assay: HRP/luminol detection interference without ALR, dose response, artefact control for ALR inhibitor project, biochemical, luminescence, no ALR or DTT, cherry-pick (AID 540356)
Conditions: HRP/H2O2 luminol luminescence counterscreen; series mostly up to 10 µM

| Compound | AC50 |
| --- | --- |
| S=c1[nH]nc(-c2ccco2)n1Cc1ccccc1 | inactive |
| Clc1ccc(/C=C/c2ncc3ccccn23)cc1 | inactive |
| Cc1ccc(O)c(NC(=O)CCCC(=O)O)c1 | inactive |
| O=C(O)c1ccc(Sc2nnc(-c3cccc(Br)c3)o2)c([N+](=O)[O-])c1 | inactive |
| Cc1ccc(Nc2c(-c3ccccc3O)nc3cnccn23)cc1 | inactive |
| Nc1nc(-c2c[nH]c3ccccc23)cs1 | inactive |
| c1ccc2c(-c3csc(-c4ccncc4)n3)c[nH]c2c1 | inactive |
| CC(=O)Nc1ccc(N2C(=O)CSC2c2ccccc2)cc1 (stereo not given) | inactive |
| Cc1cc(C)n2nc(C(=O)N/N=C/c3ccc(O)cc3)nc2n1 | inactive |
| COc1ccc(N2C(=O)CSC2c2ccc([N+](=O)[O-])cc2)cc1 (stereo not given) | inactive |
| O=C(NC1CCCCC1)N1CCN(c2ccc(Cl)cc2)CC1 | inactive |
| c1ccc(-c2cc(N3CCCCCC3)n[nH]2)cc1 | inactive |
| Cc1nc(C)c(/C(O)=C\c2nc3ccc([N+](=O)[O-])cc3oc2=O)o1 | inactive |
| COc1cc(/C=N/Nc2ccc([N+](=O)[O-])cn2)cc(OC)c1O | inactive |
| Nc1[nH]c(N=NC(=O)c2ccc(F)cc2)c2ccccc12 | > 10 µM |
| CCN(CC)Cc1c(-c2ccccc2)[nH]c2ccc(C)cc2c1=O | inactive |
| CN(C)c1ccc(NC(=O)Nc2ccc3snnc3c2)cc1 | inactive |
| COc1ccc2[nH]c(=S)[nH]c2c1 | inactive |
| COc1ccccc1N1CCN(C2CCCN(C(=O)CCc3c(C)noc3C)C2)CC1 (stereo not given) | inactive |
| Cc1ccc(S(=O)(=O)Nc2c(C(=O)O)[nH]c3ccccc23)c(C)c1 | inactive |
| Cc1ccc2c(C)c(C(=O)Nc3ccc(S(=O)(=O)Nc4onc(C)c4C)cc3)oc2c1 | inactive |
| S=c1nc(-c2cc(Cl)cc(Cl)c2)[nH][nH]1 | inactive |
| Oc1ccc(/C=N/N=C/c2ccc(O)cc2)cc1 | inactive |

| Compound | AC50 |
| --- | --- |
| O=C(N/N=C\c1cccc(Cl)c1)c1ccc(Cn2cccn2)o1 | inactive |
| CCn1c(/C=C/c2ccc(O)cc2)nc2ccccc2c1=O | inactive |
| Cc1cc(N)n2ncc(-c3ccccc3)c2n1 | inactive |
| COc1ccc(N2CCN(S(=O)(=O)c3cccc4cccnc34)CC2)cc1 | inactive |
| Cc1cc(N2CCN(c3ccccc3)CC2)n2ncnc2n1 | inactive |
| O=C(NNc1cc(Br)c(O)c(Br)c1)c1ccccc1 | inactive |
| O=C(O)Cn1cc(C(=S)N2CCCCC2)c2ccccc21 | inactive |
| COC(=O)[C@H](Cc1ccccc1)NC(=O)N1CCN(c2ccccc2)CC1 | inactive |
| c1csc(-c2nc3ccccn3c2NC2CCCCC2)c1 | inactive |
| COc1ccc2nc(N3CCCC3)[nH]c2c1 | inactive |
| COc1ccc(CNc2nc3ccccc3n2C(C)C)c(O)c1 | inactive |
| N/C(=N/O)c1ccccc1N1CCC(Cc2ccccc2)CC1 | inactive |
| CC12CCC(C(=O)N/N=C/c3ccc(O)cc3)(OC1=O)C2(C)C (stereo not given) | 8.23 µM (active) |
| O=C(NNc1c2ccccc2nc2ccccc12)c1ccccc1O | inactive |
| O=C(C1CCCN(S(=O)(=O)c2cnc[nH]2)C1)N1CCN(c2ccc(Cl)cc2)CC1 (stereo not given) | inactive |
| Nc1cccc(CCc2ccncc2)c1 | inactive |
| COc1ccc(OC)c(C2C(C#N)=C(N)Oc3cc(N)ccc32)c1 (stereo not given) | inactive |
| COc1cc(-n2c(-c3ccccc3)n[nH]c2=S)c(OC)cc1Cl | inactive |
| CC(=O)Oc1cc2oc(=O)cc(C)c2cc1Cl | inactive |
| COc1cc(/C=N/NC(=O)Cn2cnc3c2c(=O)n(C)c(=O)n3C)ccc1O | inactive |
| CCCc1ccc(-c2cc(N)n[nH]2)cc1 | inactive |
| COc1cc(/C=N/Nc2nc3ccccc3[nH]c2=O)ccc1O | inactive |
| O=C(O)c1ccc(CSc2nc3ccccc3o2)cc1 | inactive |

| Compound | AC50 |
| --- | --- |
| Oc1ccc(C2CNCCc3c2cc(O)c(O)c3Cl)cc1 (stereo not given) | 5.92 µM (active) |
| Cc1cc(C(=O)NNc2ccc(F)cc2)no1 | inactive |
| CC(=O)N/N=C/c1cc(C)n(-c2ccc(Br)cc2)c1C | inactive |
| CCc1ccc(-c2csc3[n+]2CCN3C(C)=O)cc1 | inactive |
| Cc1ccsc1C=Nc1ccc(O)cc1 | inactive |
| COc1ccc(-c2n[nH]c(C)c2-c2ccccc2OC)c(O)c1 | inactive |
| Cc1ccc(S(=O)(=O)Nc2ccc(O)c(Sc3ncn[nH]3)c2)cc1 | 10.4 µM (active) |
| N#CC1=C(N)Oc2n[nH]c(-c3cccs3)c2C1c1ccco1 (stereo not given) | inactive |
| O=c1[nH]c(/C=C\c2cccc(F)c2)nc(O)c1[N+](=O)[O-] | inactive |
| Oc1c(Cl)cc(Cl)cc1CNc1ccc(Br)cn1 | inactive |
| O=C(NCCc1ccc(O)cc1)c1ccc(Cl)cc1 | inactive |
| O=C(NNc1nc2ccccc2s1)c1ccccc1F | 5.35 µM (active) |
| COc1ccc(/C=N/Nc2nc3ccccc3[nH]2)cc1OC | inactive |
| COc1ccc(/C=N/NC(=O)c2ccn[nH]2)cc1CSc1ccccn1 | inactive |
| CCN(CC)c1ccc(NC(=O)CN2CCN(c3nc(C)cc(C)n3)CC2)cc1 | inactive |
| COc1ccc(C(=O)N2CCN=C2SCc2cccnc2)c(OC)c1 | inactive |
| Cc1cccc(N/N=C/c2ccncc2)c1 | 2.61 µM (active) |
| O=C(CN1CCN(c2ccccc2)CC1)Nc1ccccc1Cl | inactive |
| O=C(NNc1nc2cc3c(cc2s1)OCO3)c1ccccc1 | inactive |
| O=C(NCC(c1cccnc1)N1CCN(c2ccc(F)cc2)CC1)c1ccco1 (stereo not given) | inactive |
| Cc1ccn2c(NC(C)(C)C)c(-c3cccs3)nc2c1 | inactive |
| CCc1cc(C(=O)c2ccc(OC)cc2)c(NC(=O)CC(C)(C)CC(=O)O)s1 | inactive |
| O=C(O)C(c1ccccc1)N1C(=O)/C(=C\c2ccc(O)c(O)c2)SC1=S (stereo not given) | 5 µM (active) |

| Compound | AC50 |
| --- | --- |
| O=C1CCC(=O)N1CNc1ccc(Oc2ccccc2)cc1 | inactive |
| Cc1nn(-c2ccccc2)c(C)c1-c1cc(C(=O)N/N=C/c2ccc(O)cc2)[nH]n1 | inactive |
| O=C(NNc1cccc(Cl)c1)c1cccnc1Cl | 6.88 µM (active) |
| Cc1ccc(NNC(=O)c2ccno2)cc1Cl | 0.327 µM (active) |
| COc1ccc(Nc2cccc(Cl)c2)c(C(=O)O)c1 | inactive |
| C/C(=N\NC(=O)c1ccc(N/N=C(\C)c2ccncc2)cc1)c1ccncc1 | 7.62 µM (active) |
| COc1ccc(/C=N/NC(=O)c2ccncc2)cc1CN1CCN(c2ccc(F)cc2)CC1 | inactive |
| Cc1cc(-c2nsc(=O)o2)c(S(C)(=O)=O)s1 | inactive |
| COc1cc(OC)cc(C(=O)Nc2ccc(S(=O)(=O)Nc3cc(C)nc(C)n3)cc2)c1 | inactive |
| Cc1ccc(-n2c(-c3ccc(Cl)cc3)n[nH]c2=S)c(C)c1 | inactive |
| CC1CCC2C(C1)Nc1c(C(=O)O)cccc1C2(C)C (stereo not given) | inactive |
| O=C(c1ccc2c(c1)OCO2)N1CCN(c2ccccc2)CC1 | inactive |
| COC(=O)Cc1ccc(O)c(N)c1 | inactive |
| Nc1ccc(-c2nc3cc(N)ccc3s2)cc1 | inactive |
| COc1ccccc1C(=O)NCCN1CCN(c2ccccc2)CC1 | inactive |
| O=S(=O)(Nc1ccc(N2CCCCC2)cc1)c1cccc2cccnc12 | inactive |
| Cc1nc(SCc2ccc(Cl)c(Cl)c2)ncc1C(=O)O | inactive |
| C/C(=N\Nc1cccc(Cl)c1)c1ccncc1 | inactive |
| Cc1nc(-c2cccc(N)c2)cs1 | inactive |
| CCc1ccc(CNc2ccc(N3CCN(C(C)=O)CC3)cc2)cc1 | inactive |
| CC(C)C1C(C#N)=C(N)Oc2n[nH]c(-c3cccs3)c21 (stereo not given) | inactive |
| Cc1ccc(CN2CCN(/N=C/c3ccc(O)c(O)c3)CC2)cc1 | inactive |
| O=c1[nH]c(/C=C\c2cccc(Cl)c2)nc(O)c1[N+](=O)[O-] | inactive |

| Compound | AC50 |
| --- | --- |
| Nc1cccc(/C=C/c2ccncc2)c1 | inactive |
| CCN(CCNS(=O)(=O)c1ccc2[nH]c(=O)sc2c1)c1ccccc1 | inactive |
| S=c1[nH]nc(-c2ccncc2)n1Cc1ccco1 | inactive |
| COc1cc(/C=N/Nc2nc3ccccc3[nH]2)ccc1O | 8.83 µM (active) |
| Clc1ccc(-n2nnc(-c3nccs3)n2)cc1Cl | inactive |
| COC(=O)C1C(C(C)C)N(c2ccccc2)OC1(C)O (stereo not given) | inactive |
| COc1ccc(-c2n[nH]c(=S)n2Cc2ccco2)cc1 | inactive |
| CN(C)Cc1ccccc1Sc1ccc(O)cc1O | inactive |
| COc1ccc(N=C2C(=O)Nc3ccccc32)cc1 | inactive |
| Cc1cc(C)nc(NN2C(=O)/C(=C/c3ccc(O)cc3)SC2=S)n1 | inactive |
| Cc1ccc(C2C(C#N)=C(N)Oc3cc(N)ccc32)cc1 (stereo not given) | inactive |
| COc1cc(-c2nc(=S)[nH][nH]2)cc(OC)c1OC | 3.9 µM (active) |
| CCN(CC)c1ccc(NC(=O)c2nc3nc(C)cc(C(F)F)n3n2)cc1 | 10.3 µM (active) |
| Nc1ncc(-c2ccccc2)c(-c2ccc(O)cc2O)n1 | inactive |
| Cc1ccc(NCCC(=O)c2cccs2)cc1C | inactive |
| CN(C)c1ccc(-c2n[nH]c(=S)n2-c2ccccc2)cc1 | inactive |
| CC(C)(C)c1ccc(Oc2ccc(NC(=O)CCCC(=O)O)cn2)cc1 | inactive |
| Cc1ccc(S(=O)(=O)NN2C(=O)/C(=C/c3cccnc3)SC2=S)cc1 | inactive |
| COc1ccc(OC)c(N(CC(N)=O)S(=O)(=O)c2ccc(OC)c(OC)c2)c1 | inactive |
| S=c1nc(-c2cccc(Cl)c2)[nH][nH]1 | inactive |
| c1ccc(-c2nnc(CN3CCN(c4ccccc4)CC3)o2)cc1 | inactive |
| COc1cc(/C=N/NC(=O)c2cc(-c3ccc4c(c3)OCO4)n[nH]2)ccc1O | inactive |
| O=C(CC1CCCC1)N1CCCC(Nc2ccc(F)cc2)C1 (stereo not given) | inactive |
